Structures can show the parent of a compound that is named as a salt.
Legend:
Settings in all cases: compound concentration in added solution (µM; 5 µl added to 20 µl cells): 10; 18 h
A431 [1] = experiment: LBPA endosome anti-LBPA integrated intensity (sum per cell), Z-score; higher = more LBPA staining
Outline: (§1)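 Per-cell integrated LBPA or filipin intensity, whole-cell or within LBPA endosomes, is expressed as Z-scores normalised in AcuityXpress. HeLa MZ or A431 cells, 3,500 per well in 20 µl, sat on 5 µl of 10 µM compound solution in duplicate 384-well imaging plates for 18 h. They were then fixed in 4% PFA, stained, imaged in four 20× fields per well and segmented using MetaXpress.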

HeLa MZ [2] = experiment: as above
Outline: as §1

A431 [3] = experiment: whole-cell filipin (free cholesterol) integrated intensity, Z-score; higher = more cholesterol staining
Outline: as §1

HeLa MZ [4] = experiment: as above
Outline: as §1

A431 [5] = experiment: filipin (cholesterol) integrated intensity within LBPA endosomes, Z-score; higher = more cholesterol in LBPA endosomes
Outline: as §1

HeLa MZ [6] = experiment: as above
Outline: as §1

Compound | LBPA endosome anti-LBPA integrated intensity (z-score) (A431 [1]) | LBPA endosome anti-LBPA integrated intensity (z-score) (HeLa MZ [2]) | whole-cell filipin (z-score) (A431 [3]) | whole-cell filipin (z-score) (HeLa MZ [4]) | filipin (z-score) (A431 [5]) | filipin (z-score) (HeLa MZ [6])
CC(C)(C)NC[C@H](O)c1ccc(O)c(CO)c1 [Levalbuterol hydrochloride] | -0.401 | -1.22 | 0.171 | -0.774 | -0.471 | -0.476
C[C@@H]1NC(=O)NC1=O [Methylhydantoin-5-(L)] | -0.307 | 0.559 | -0.263 | -0.142 | -0.411 | -0.338
OCCOCCN1CCN(C(c2ccccc2)c2ccc(Cl)cc2)CC1 (configuration not stated) [Hydroxyzine dihydrochloride] | 0.255 | 0.53 | 0.266 | -0.465 | 0.492 | 0.489
CC[C@H](C)C(=O)O[C@H]1C[C@H](O)C=C2C=C[C@H](C)[C@H](CC[C@@H](O)C[C@@H](O)CC(=O)O)[C@H]21 [Pravastatin] | 1.48 | 0.0503 | -0.289 | -0.634 | 0.0167 | -0.441
O=c1cc(-c2ccc(O)c(O)c2)oc2cc(O)cc(O)c12 [Luteolin] | -0.401 | 0.459 | -0.523 | -0.0366 | -0.468 | -0.425
CC(C(O)c1ccc(O)cc1)N1CCC(Cc2ccccc2)CC1 (configuration not stated) [Ifenprodil tartrate] | 0.387 | -0.296 | 0.502 | 0.445 | 0.406 | 0.378
CCCCC(=O)O[C@H]1CC[C@H]2[C@@H]3CCc4cc(O)ccc4[C@H]3CC[C@]12C [Estradiol Valerate] | -0.347 | -0.788 | 0.103 | 0.191 | -0.224 | -0.226
CC(C)NCC(O)c1cc(O)cc(O)c1 (configuration not stated) [Metaproterenol sulfate, orciprenaline sulfate] | -0.366 | -0.417 | -0.271 | -0.375 | -0.531 | -0.465
COc1ccccc1OCC(O)CO (configuration not stated) [Guaifenesin] | -0.398 | -0.463 | -0.553 | -0.523 | -0.471 | -0.504
NCCc1ccc(O)c(O)c1 [Dopamine hydrochloride] | -0.272 | 0.0633 | 0.184 | -0.446 | -0.377 | -0.485
CC(C)(C)C(=O)OCOC(=O)[C@@H]1N2C(=O)[C@@H](/N=C/N3CCCCCC3)[C@H]2SC1(C)C [Pivmecillinam hydrochloride] | -0.535 | -0.482 | -0.185 | -0.0756 | -0.424 | -0.445
CCN(CC)CCNC(=O)c1cc(S(C)(=O)=O)ccc1OC [Tiapride hydrochloride] | -0.48 | 0.333 | -0.576 | -0.522 | -0.565 | -0.513
CC(=O)Oc1ccc(C(c2ccc(OC(C)=O)cc2)c2ccccn2)cc1 [Bisacodyl] | -0.461 | 0.379 | -0.546 | 0.375 | -0.421 | -0.162
N[C@@H](C(=O)N[C@@H]1C(=O)N2C(C(=O)O)=C(Cl)CS[C@H]12)c1ccccc1 [Cefaclor hydrate] | -0.551 | -0.828 | -0.722 | -0.368 | -0.522 | -0.558
CN(C(=O)CN(CCO)CC(=O)N(C)C(C)(C)Cc1ccccc1)C(C)(C)Cc1ccccc1 [Oxethazaine] | 1.71 | 0.996 | 1.26 | 0.298 | 1.53 | 2.17
CCOC(=O)C1=C(C)NC(C)=C(C(=O)OC)C1c1cccc([N+](=O)[O-])c1 (configuration not stated) [Nitrendipine] | -0.341 | 0.238 | -0.283 | 0.00443 | -0.327 | -0.297
Cc1cc2c(cc1S(N)(=O)=O)S(=O)(=O)CCC2 [Meticrane] | -0.412 | -0.455 | -0.803 | -0.699 | -0.464 | -0.558
CCCOc1ccc(C(=O)OCCN(CC)CC)cc1N [Proparacaine hydrochloride] | -0.432 | 0.26 | -0.369 | -0.271 | -0.454 | -0.0385
CSc1ccc2c(c1)N(CCC1CCCCN1C)c1ccccc1S2 (configuration not stated) [Thioridazine hydrochloride] | 1.04 | 0.375 | -0.796 | -0.81 | 1.25 | 1.45
CCN(CC)CC#CCOC(=O)C(O)(c1ccccc1)C1CCCCC1 (configuration not stated) [Oxybutynin chloride] | 0.579 | 1.7 | 0.833 | 0.613 | 0.892 | 1.15
CN(C)/N=N/c1[nH]cnc1C(N)=O [Dacarbazine] | -0.547 | -0.605 | -0.746 | -0.976 | -0.487 | -0.668
NS(=O)(=O)c1cc(C(=O)O)c(NCc2ccco2)cc1Cl [Furosemide] | -0.539 | -0.705 | -0.993 | -0.823 | -0.572 | -0.492
